# Test results: PubChem BioAssay (NCATS)
# Records with an inconclusive call do not appear. A call without a number means that no potency is given here. Active and inactive are the calls of the source. Calls come from the whole dose curve; as a rule, active = well fitted inhibition curve with a large enough effect; inconclusive = small, poorly fitted or top-dose-only effect; inactive = flat fitted curve, though single readings scatter.
# Target: Phospholipid hydroperoxide glutathione peroxidase GPX4 (Homo sapiens) (UniProt P36969)
# Sequence (P36969 whole entry, looked up): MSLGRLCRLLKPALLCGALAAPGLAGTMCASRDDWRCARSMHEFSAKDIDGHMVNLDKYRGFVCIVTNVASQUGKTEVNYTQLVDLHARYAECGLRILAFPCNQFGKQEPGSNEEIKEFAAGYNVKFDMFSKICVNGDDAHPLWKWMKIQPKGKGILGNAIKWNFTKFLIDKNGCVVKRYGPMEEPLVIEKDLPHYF
# Experiment: Primary qHTS Assay for Inhibitors of Recombinant Selenoprotein Glutathione Peroxidase 4 (GPX4) (AID 1845192); note: nearly all actives have a fitted effect of over 65% in size
# Conditions: recombinant GPX4, GR-coupled NADPH fluorescence, 15 min; series mostly up to 50 µM; activity change, negative = inhibition: at the top concentration
# Outline: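 GR-coupled readout: 100 nM GR, 1 mM GSH, 0.5 mM NADPH; NADPH fluorescence (ex 340/em 450 nm) read at t=0 and after 15 min RT. GPX4 200 nM, preincubated 30 min with compound; substrate 0.5 mM CHP.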
# Potency is the fitted concentration of half-maximal effect.
SMILES,outcome,Potency,"activity change, negative = inhibition"
O=C(O)P(=O)(O)O,inactive,,
Oc1c(Cl)cc(Cl)c(Cl)c1Cc1c(O)c(Cl)cc(Cl)c1Cl,,25.5 µM (active),
OCCOCCN1CCN(C2=Nc3ccccc3Sc3ccccc32)CC1,inactive,,
C#C[C@]1(O)CC[C@H]2[C@@H]3[C@H](C)CC4=C(CCC(=O)C4)[C@H]3CC[C@@]21C,,inactive,
CN1CCC[C@@H]1CCO[C@](C)(c1ccccc1)c1ccc(Cl)cc1,,,-3.85% (inactive)
CCN1CCN(C(=O)N[C@@H](C(=O)N[C@@H]2C(=O)N3C(C(=O)O)=C(CSc4nnnn4C)CS[C@H]23)c2ccc(O)cc2)C(=O)C1=O,,inactive,
CC(=O)O[C@]1(C(C)=O)CC[C@H]2[C@@H]3C=C(C)C4=CC(=O)CC[C@]4(C)[C@H]3CC[C@@]21C,,inactive,
O=C(Nc1ccccc1)OCC(CN1CCCCC1)OC(=O)Nc1ccccc1 (stereo not drawn),,,-27.8% (inactive)
O=C(O)CCC(=O)Nc1ccc(S(=O)(=O)Nc2nccs2)cc1,inactive,,
CCCCCCCCCCCCOCCOCCOCCOCCOCCOCCOCCOCCOCCO,inactive,,
CC(=C(CCOC(=O)C(C)C)SSC(CCOC(=O)C(C)C)=C(C)N(C=O)Cc1cnc(C)nc1N)N(C=O)Cc1cnc(C)nc1N,inactive,,
CCCCc1cc2ccccc2c(OCCN(C)C)n1,,,-4.84% (inactive)
COC(=O)C(c1ccccc1Cl)N1CCc2sccc2C1 (stereo not drawn),inactive,,
CCCCCN=C(N)N/N=C/c1c[nH]c2ccc(OC)cc12,,,-0.579% (inactive)
CCOc1ccccc1C(N)=O,inactive,,
O=C(CCCN1CC=C(n2c(=O)[nH]c3ccccc32)CC1)c1ccc(F)cc1,,inactive,
CCOC(=O)c1c(N)sc2c1CCN(Cc1ccccc1)C2,,,-23.6% (inactive)
CCOC(=O)Nc1ccc2c(c1)N(C(=O)CCN1CCOCC1)c1ccccc1S2,,,0.373% (inactive)
C=CCN1CCc2nc(N)sc2CC1,,,-25.1% (inactive)

SMILES,outcome,Potency,"activity change, negative = inhibition"
CC1=C(C(=O)O)N2C(=O)[C@@H](NC(=O)[C@H](N)c3ccccc3)[C@H]2SC1,,,-12.5% (inactive)
CC[C@H](c1ccc(O)cc1)[C@@H](CC)c1ccc(O)cc1,,,-13.4% (inactive)
N#C/C(=C1\SCC(c2ccccc2Cl)S1)n1ccnc1 (stereo not drawn),inactive,,
CN(CCCN1c2ccccc2CCc2ccccc21)CC(=O)c1ccc(Cl)cc1,inactive,,
CCCN(CCC)S(=O)(=O)c1ccc(C(=O)O)cc1,inactive,,
CCCCNc1ccc(C(=O)OCCOCCOCCOCCOCCOCCOCCOCCOCCOC)cc1,inactive,,
Oc1ccc(Cl)cc1Cc1cc(Cl)ccc1O,,,-6.91% (inactive)
CCCCCCCCCCC[C@@H](C[C@@H]1OC(=O)[C@H]1CCCCCC)OC(=O)[C@H](CC(C)C)NC=O,,inactive,
NCCNC(=O)c1ccc(Cl)cn1,,,4.86% (inactive)
NC(=O)C1(N2CCCCC2)CCN(CCCC(=O)c2ccc(F)cc2)CC1,inactive,,
O[C@@H](c1cc(C(F)(F)F)nc2c(C(F)(F)F)cccc12)[C@H]1CCCCN1,inactive,,
CN(Cc1ccc(C(C)(C)C)cc1)Cc1cccc2ccccc12,inactive,,
CCCCC(CC)COC(=O)c1ccc(N(C)C)cc1 (stereo not drawn),inactive,,
CN1CCN(C2=Nc3ccccc3Sc3ccc(Cl)cc32)CC1,,,-3.05% (inactive)
CCOc1ccccc1OCCN[C@H](C)Cc1ccc(OC)c(S(N)(=O)=O)c1,,,3.64% (inactive)
COc1ccc(C(=O)c2ccccc2)c(O)c1,,,-2.65% (inactive)
Cc1c(-c2ccccc2)oc2c(C(=O)OCCN3CCCCC3)cccc2c1=O,,,-11.6% (inactive)
NC1CCN(c2nc3c(cc2F)c(=O)c(C(=O)O)cn3-c2ccc(F)cc2F)C1 (stereo not drawn),,,1.53% (inactive)
CC(=O)OCC1=C(C(=O)O)N2C(=O)[C@@H](NC(=O)CSc3ccncc3)[C@H]2SC1,inactive,,
